PubChem BioAssay (NCATS)
Results filed as inconclusive are left out. Unmarked numbers belong to inactive results. Active and inactive are the calls of the source. Calls come from the whole dose curve; as a rule, active = well fitted inhibition curve with a large enough effect; inconclusive = small, poorly fitted or top-dose-only effect; inactive = flat fitted curve, though single readings scatter.

Legend:
Test in all cases: Cytotoxic Profiling of Annotated Libraries Using Quantitative High-Throughput Screening (AID 1296008); note: nearly all actives have a fitted effect of over 60% in size
Conditions in all cases: Five cell lines viability, CellTiter-Glo ATP luminescence, 48-72 h; max response: stronger effect = lower value
CRL-7250 = normal cell line; tested on: CRL-7250
In short: (§1)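 Compounds were pin-transferred onto cells and incubated 48 or 72 hr at 37 degree Celsius, 95% humidity. CellTiter-Glo was added, plates sat 10 min at room temperature, then ATP-coupled luminescence was imaged as the viability read-out.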

HaCat = tested on: HaCat
In short: as §1

KB-3-1 = tested on: KB-3-1
In short: as §1

NIH3T3 = tested on: NIH3T3
In short: as §1
% is set by controls: 0 for no effect and ±100 for the full control effect; potency is the fitted concentration of half-maximal effect.

**Q.** For `O=C(Nc1ccc(N2C(=O)[C@@H]3[C@H](C2=O)[C@@H]2C=C[C@H]3C2)c(Cl)c1)c1ccccn1`, which max response (CRL-7250) is on record?
**A.** -25.2%

**Q.** What about the max response (HaCat) of the same molecule?
**A.** -18.9%

**Q.** And the max response (KB-3-1)?
**A.** -24.5%

**Q.** And the max response (NIH3T3)?
**A.** -23.8%

**Q.** `COc1cc2ncnc(Nc3ccc(F)c(Cl)c3)c2cc1O` was tested. Which outcome (CRL-7250) did it give?
**A.** inactive

**Q.** And the Potency (HaCat)?
**A.** 1.3 µM (active)

**Q.** And the max response (KB-3-1)?
**A.** -4.6%

**Q.** What about the outcome (NIH3T3) of the same molecule?
**A.** inactive

**Q.** Which max response (CRL-7250) does the source give for `O=C(c1ccccn1)N(Cc1cccs1)C1(C(=O)NC2CCCCC2)CCCCC1` here?
**A.** -5.83%

**Q.** What about the max response (HaCat) of the same molecule?
**A.** -24.4%

**Q.** What about the max response (KB-3-1) of the same molecule?
**A.** 7.82%

**Q.** And the outcome (NIH3T3)?
**A.** inactive

**Q.** With `COC(=O)c1ccc(N2CCN(C)CC2)c(NC(=O)c2cccc(OC)c2)c1` as the molecule, how does the max response (CRL-7250) read?
**A.** -14.2%

**Q.** What about the max response (HaCat) of the same molecule?
**A.** -1.79%

**Q.** And the max response (KB-3-1)?
**A.** -6.24%

**Q.** And the max response (NIH3T3)?
**A.** 3.28%

**Q.** `CN(C)S(=O)(=O)c1ccc(NC(=S)N2CCC(C(O)(c3ccccc3)c3ccccc3)CC2)cc1` was tested. Which outcome (CRL-7250) did it give?
**A.** inactive

**Q.** And the max response (HaCat)?
**A.** 3.08%

**Q.** What about the max response (KB-3-1) of the same molecule?
**A.** -18.9%

**Q.** What about the outcome (NIH3T3) of the same molecule?
**A.** inactive
